Screening data from PubChem.
This is a sample that favours compounds with a hit; in the whole collection about 12% have one here.
Pf growth 96h: Primary qHTS for delayed death inhibitors of the malarial parasite plastid, 96 hour incubation; P. falciparum luciferase reporter growth, 96 h; Potency, µM (doses to about 28.7 µM), actives largely listed as inhibitors; 6.9% of 320,000 active
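96 h incubation, 37 C, 5% CO2, of luciferase-reporter P. falciparum-infected RBCs (2% hematocrit, 0.05% parasitemia final) with test compounds; endpoint luminescence.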
NS1 inh: qHTS Assay for Inhibitors of Influenza NS1 Protein Function | AID 2326, 2010 | 0.4% of 270,000 active | Potency, µM (doses to about 46.1 µM); calls by dose curve; also: actives are rising curves; nearly all actives have a fitted effect of over 50% in size
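Read-out: OD600 growth recovery of NS1-expressing budding yeast. Cells grown overnight at 30C in -URA glucose medium, washed, resuspended and diluted 1:100 in 2% galactose assay medium, pH 6.0. Same strain lacking NS1 served as positive control.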
SARS PLP yeast: qHTS of Yeast-based Assay for SARS-CoV PLP; S. cerevisiae expressing SARS-CoV PLpro, growth rescue; Potency, µM (top dose mostly 32.9 µM), hits mostly activators; 0.19% of 330,000 active; calls by dose curve; also: nearly all actives have a fitted effect of over 55% in size
AMA1 RON2 block: qHTS for Inhibitors of AMA1-RON; Towards Development of Antimalarial Drug Lead: Primary Screen; Plasmodium falciparum AMA1 (3D7) - RON2 peptide interaction; AlphaScreen AMA1-biotinylated RON2 peptide binding; Potency, µM (top dose mostly 58.2 µM), actives largely listed as inhibitors; 0.2% of 360,000 active; also: nearly all actives have a fitted effect of over 45% in size
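AMA1 (3D7) with his tag at 25 nM final met compounds first, then biotinylated RON2 peptide at 25 nM; detection used donor plus acceptor beads, 10 µg/mL apiece, read by AlphaScreen after 30 min at room temperature.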
Pf growth 48h: Primary qHTS for delayed death inhibitors of the malarial parasite plastid, 48 hour incubation; P. falciparum luciferase growth in erythrocytes, 48 h; Potency, µM (titrated, usually from 28.7 µM), usual class: inhibitors; 5.9% of 310,000 active
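Parasite viability was followed by luminescence of a genomically integrated firefly luciferase. Cultures held 0.1% parasitemia at 2% hematocrit (final), incubated under 5% CO2 at 37 C.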
HCV inh: qHTS Assay for Inhibitors of Hepatitis C Virus (HCV); Huh7.5.1 HCVcc-Cre infection, luciferase reporter, 44 h; Potency, µM (top dose mostly 41.8 µM), most hits filed as inhibitors; 3.4% of 340,000 active; AID 651820, 2012
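Cells (1,000/well) were plated 4 h before compound, then infected with HCVcc-Cre virus (~0.5 moi). After 44 h further culture, infection was read as luciferase luminescence following a 15 min substrate incubation at room temperature.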
A number is an active result; - = inactive; ? = inconclusive; . = no result given; [ ] = another dose, or the depositor's remark. Unless noted, calls follow the shape of the dose curve; as a rule, active = well fitted curve in the direction sought with a large enough effect; inconclusive = small, poorly fitted or top-dose-only effect, or another doubt; inactive = no such curve, though single readings can be large; an effect the other way counts as inactive or inconclusive.

SMILES	Pf growth 96h	NS1 inh	SARS PLP yeast	AMA1 RON2 block	Pf growth 48h	HCV inh
CCOC(=O)c1c(Nc2ccccc2OCCOC)n[nH]c1C	9.3µM	-	-	-	?	-
O=S(=O)(c1ccccc1)N(CC1CO1)c1cccc2ccccc12 (centres undefined)	?	-	-	-	12µM	-
CCCCN(Cc1ccco1)S(=O)(=O)c1ccc(-c2ccc(=O)[nH]n2)s1	15µM	-	-	-	-	-
O=C(Nc1ccncc1NC(=O)c1cccc([N+](=O)[O-])c1)c1cccc([N+](=O)[O-])c1	2.3µM	.	-	-	?	?
Cc1ccc(CSCc2ccc(C(=O)NC3CC3)o2)cc1	?	-	-	-	1.2µM	-
CCN1C[C@@H]2[C@@H]3C(=O)N(C)C(=O)[C@@H]3[C@](Cc3ccccc3)(C1=O)N2C(=O)c1ccc(Cl)cc1	.	.	.	-	.	-
N#CC1=C(N)N2C(=C(C#N)C1c1ccc(Br)cc1)Nc1ccccc12 (centres undefined)	9.3µM	-	-	-	?	6.3µM
Cc1nc(CCNC(=O)C2CCC(=O)N(CCc3cccc(F)c3)C2)sc1C (centres undefined)	15µM	-	-	-	-	-
CCc1nnc(NC(=O)C2CCCN2C(=O)Nc2ccc(Cl)cc2)s1 (centres undefined)	-	-	-	-	-	-
CCOC(=O)c1ccc2c(c1)n(CC)c(/C=C/N(C)c1ccccc1)[n+]2CC	-	-	-	-	1.2µM	?
Cc1[nH]c2ccccc2c1C(c1ccccn1)c1c(C)[nH]c2ccccc12	.	-	-	-	9.3µM	-
CNc1nc(N)c([N+](=O)[O-])c(Nc2cccc(F)c2)n1	?	-	-	-	?	22µM
N#Cc1nc2ccccc2n1OCc1ccccc1	.	.	.	-	.	.
CN1C(=O)C2(OCC(COc3ccc(Cl)cc3)O2)c2ccccc21 (centres undefined)	-	-	-	?	-	-
Cc1ccc(C)c(NC(=O)c2cccc(Oc3ccc([N+](=O)[O-])cc3Cl)c2)c1	13.1µM	-	-	-	-	?
CCOc1ccccc1CNC(=O)CCC(=O)N1Cc2ccccc2Oc2ncccc21	9.28µM	-	-	-	-	-
Cc1nn2c(N3CCN(C)CC3)c3c(nc2c1-c1ccccc1)CCCC3	9.3µM	-	-	-	-	-
COCCN1Cc2cc3cc(C)ccc3nc2SC1=Nc1cccc(OC)c1	-	.	-	-	15µM	-
OC(c1ccccc1)(c1ccccc1)C1CCCN1 (centres undefined)	-	-	-	-	-	-
CCCC(=O)NC(c1cccs1)c1cc(Cl)c2cccnc2c1O (centres undefined)	?	-	-	-	3.7µM	3.2µM
OCC1OC(c2ccccc2)OC2COC(c3ccccc3)OC12 (centres undefined)	.	.	.	-	.	-
Cc1cc(Br)ccc1NC(=S)NCCc1ccccc1	11.7µM	-	-	-	-	-
c1ccc(-c2nc(N3CCCCCC3)c3ccccc3n2)nc1	.	-	-	-	0.83µM	1.6µM
Cc1ccc([N+](=O)[O-])cc1NC(=S)NCCc1ccccc1	13.1µM	-	-	-	-	-
CC(C)Cn1c(/C=C/c2ccccc2)nc2ccccc21	-	-	?	-[11.6 µM]	-	?
SMILES	Pf growth 96h	NS1 inh	SARS PLP yeast	AMA1 RON2 block	Pf growth 48h	HCV inh
COC(=O)[C@@H]1[C@@H]2C[C@H]3c4[nH]c5ccccc5c4CCN3C[C@@H]2CC[C@@H]1O	-	-	.	.	-	.
Cn1cc[n+](C)c1P(=S)(c1ccccc1)c1ccccc1	?	-	-	-	?	-
CC1(c2ccccc2Cl)NC(=O)N(CC(=O)N2c3ccccc3NC(=O)C2(C)C)C1=O (centres undefined)	?	.	-	-[11.6 µM]	?	-
CSc1ccc(/C=N/NC(=O)CNc2cccc3ccccc23)cc1	-	-	-	-	-	-
COc1cc(CN2CCc3ccc(NC(=O)CCc4ccccc4OC)cc3C2)ccc1O	-	-	-	-	5.22µM	?
CC1C/C(=N/Nc2nc3ccccc3[nH]2)CC(C)(C)C1 (centres undefined)	2.1µM	-	-	-	3.7µM	?
CCOC(=O)N1CCN(C(=O)C[C@@H]2C[C@@]3(C(=O)OC)CC(C)(C)CC=C3N(Cc3ccccc3)C2=O)CC1	.	.	.	-	.	.
CCC(C)c1ccc(O)c(N)c1 (centres undefined)	?	-	-	-	?	-
CC[N+](C)(CC)CCCOC(=O)C(O)(c1ccccc1)C1CCCCC1 (centres undefined)	-	-[9.22 µM]	-	-	4.1µM	-
Cc1nc2ccccn2c1-c1csc(NCc2ccco2)n1	.	-	-	-	-	?
COC(=O)c1sccc1N/N=C/c1cccc(Oc2ccccc2)c1	-	-	-	-	-	-
CC(C)(CO)NCc1cc(Br)ccc1OCc1ccccc1	.	-	-	-	10µM	-
Cc1ccc(-c2nnc(SCc3nc(N)nc(Nc4ccccc4C)n3)n2N)cc1	.	-	-	-	-	-
CCSc1ccc(/C(N)=N/OC(=O)c2cccs2)cn1	-	-	-	-	-	-
FC(F)(F)c1cc(-c2cccs2)nc2nc(N3CCOCC3)sc12	?	.	-	-	?	-
C=C[C@H]1CN2CC[C@H]1C[C@@H]2[C@@H](O)c1ccnc2ccccc12	0.0041µM	.	.	-	0.033µM	-
CCOc1ccc(CC(=O)Nc2sc(Cc3ccccc3)c(C)c2C(N)=O)cc1OCC	9.3µM	-	-	-	?	-
Cc1ccc2nc(-c3ccc(NS(C)(=O)=O)cc3)cc(-c3ccccc3)c2c1	?	-	-	-	?	?
Oc1ccc(CNCc2ccccc2)c2cccnc12	.	-	.	.	.	.
O=P(c1ccccc1)(c1ccccc1)c1nc(-c2ccc(Cl)cc2)oc1N1CCOCC1	-	-	-	-	10µM	10µM
CN1CCN(c2ccc([N+](=O)[O-])c(-n3nc(-c4ccccc4)c4ccccc4c3=O)c2)CC1	8.3µM	-	-	-	?	4.5µM
CCCCC1(C(=O)OCC)CC(CSC(=N)N)OC1=O (centres undefined)	-	-	-	-	-	-
COc1ccc(C(=O)N/N=C(\C)c2ccccn2)cc1OC	-	-	-	-	?	?
CC(C)C(=O)NCCSc1c[nH]c2ccccc12	12µM	-	-	-	-	-
Cc1cc(/C=C2/NC(=O)N(Cc3ccccc3F)C2=O)c(C)n1-c1ccccn1	?	-	-	-	9.3µM	-
COC(=O)[C@H]1[C@H]2C[C@@H]3c4[nH]c5cc(OC)ccc5c4CCN3C[C@H]2C[C@@H](OC(=O)/C=C/c2cc(OC)c(OC)c(OC)c2)[C@@H]1OC	0.93µM	.	.	?	0.74µM	?
